Shown are actives, neighbours in structure and some others; about 19% of the full set was active somewhere.
ELG1 repair inh – blocks ELG1-dependent DNA repair in HEK293T cells; Potency, µM (series often up to 46.1 µM), without a hit: top-dose activity change, negative = inhibition, hits mostly inhibitors; HEK293T ELG1-luciferase reporter, luminescence, 16 h; DNA damage induced by 5-fluorouridine; 330,000 tested, 2.3% active; also: potency is read from the fitted curve at half-maximal effect; nearly all actives have a fitted effect of over 55% in size
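Step one: seed 2,000 cells per well. Step two: pin-transfer compound or DMSO alongside 5-fluorouridine. Step three: incubate 16 hr, 37 °C, 5% CO2. Step four: add ONE-Glo, wait 30 min, read luminescence.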
DT40 TDP1 no CPT – qHTS for Inhibitors of human tyrosyl-DNA phosphodiesterase 1 (TDP1): qHTS in cells in absence of CPT; DT40 Tdp1-/- hTDP1 cells, no CPT, ATP luminescence, 48 h; Potency, µM (series often up to 46.2 µM), inactives show at the highest dose activity change, negative = growth inhibition, most hits filed as inhibitors; 420,000 tested, 15% active; also: potency is read from the fitted curve at half-maximal effect; nearly all actives have a fitted effect of over 55% in size
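A cellular qHTS used chicken DT40 cells lacking endogenous Tdp1 but carrying stably transfected human TDP1. Compounds were applied without camptothecin, and cell growth kinetics were judged by ATP-dependent luminescence after ≥48 hr.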
HT1080 IDH1KD tx – toxicity to HT-1080 IDH1 knockdown cells (counter line). Potency, µM (series often up to 46.1 µM), for the others: top-dose activity, negative = toxicity, most hits filed as cytotoxic. 360,000 tested, 2% active. AID 686971. HT-1080 IDH1 knockdown viability, ATP luminescence, 48 h;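 also: potency is read from the fitted curve at half-maximal effect; 0% = DMSO wells and -100% = cell-free medium wells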
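CellTiter-Glo luminescence after 48 h compound exposure at 37 degrees C of IDH1-knockdown HT-1080 cells in 5% FBS RPMI. %Activity scaled between DMSO wells and cell-free media wells, with curves fitted and assigned curve classes.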
IL1B secr inh – blocks inflammasome-driven IL-1 beta release | THP-1 LPS/ATP IL-1B secretion, AlphaLISA, 16 h; active compounds read low | activity change, % at 57.5 µM | 360,000 tested, 4.7% active; in the data active = activity change below about -50%; inconclusive = mostly about -30% to -49%
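Secreted IL-1B measured by AlphaLISA bead assay after 16 h compound exposure of THP-1 cells; compounds (final up to 57.5 uM) added 1 h before LPS (250 ng/mL) and ATP (1.25 mM) stimulation; lower signal means less secretion.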
TDP1 cell CPT – growth inhibition of DT40 Tdp1-/-;hTDP1 cells with camptothecin (screen for TDP1 inhibitors) | 420,000 tested, 12% active | Potency, µM (series often up to 46.2 µM), for inactives: at the highest dose activity change, negative = growth inhibition, most hits filed as inhibitors | chicken DT40 Tdp1-/-;hTDP1 cells + 20 nM CPT, ATP luminescence, 48 h | AID 686979; also: potency is read from the fitted curve at half-maximal effect; nearly all actives have a fitted effect of over 55% in size
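Chicken DT40 Tdp1-/- cells complemented with human TDP1, 400 cells/well, exposed to compounds plus 20 nM camptothecin for at least 48 h at 37 C; viability read as ATP content by CellTiter-Glo luminescence.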
HT1080NT lethal – kills 2HG-producing HT-1080-NT fibrosarcoma cells. HT-1080-NT fibrosarcoma viability, CellTiter-Glo ATP luminescence, 48 h. Potency, µM (top dose mostly 46.1 µM), for the others: at the top dose activity, negative = less viability, most hits filed as cytotoxic. AID 686970. 360,000 tested, 1.6% active;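 also: NT is the 2HG producing partner of a matched IDH1 knockdown line; potency is read from the fitted curve at half-maximal effect; 0% = DMSO-treated cells and -100% = media-only wells without cells; nearly all actives have a fitted effect of over 55% in size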
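Toxicity toward the 2HG-producing NT line was scored as %Activity, normalised to DMSO and no-cell wells, from CellTiter-Glo luminescence after 48 hours' treatment.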
* hit, by the source's call; i = inactive; ? = inconclusive; · = not tested or not shown; ! = not confirmed by another sample; [ ] = another dose, or the depositor's remark. Unless noted, calls follow the shape of the dose curve; as a rule, active = well fitted curve in the direction sought with a large enough effect; inconclusive = small, poorly fitted or top-dose-only effect, or another doubt; inactive = no such curve, though single readings can be large; an effect the other way counts as inactive or inconclusive. Unless noted, % is scaled to controls: 0 for no effect and ±100 for the full control effect.

SMILES	ELG1 repair inh	DT40 TDP1 no CPT	HT1080 IDH1KD tx	IL1B secr inh	TDP1 cell CPT	HT1080NT lethal
CCOC(=O)N1CCN(S(=O)(=O)c2ccc(F)c(C(=O)Nc3ccc(C(C)C)cc3)c2)CC1	?	18.4µM*	-10.7%	0.6	18.4µM*	-11.3%
COc1cccc(-c2nc(NC(C)C)c3ccccc3n2)c1O	5.17µM*	20.6µM*	?	?	?	?
CC(=O)N1CCc2c(sc3c2c(=O)n(Cc2ccccc2)c(=O)n3Cc2cc(C)ccc2C)C1	·	20.6µM*	·	·	16.4µM*	·
CCOC(=O)C1CCN(C(=O)N(CC)CC)CC1	-0.7%	7.4%	4.9%	7.8	4.1%	3.0%
CC(C)NC(=O)Nc1cccc2c1O[C@H](CN(C)S(=O)(=O)c1ccccc1)[C@@H](C)CN([C@H](C)CO)C2=O	9.2%	-9.6%	-1.0%	1.8	-11.1%	-3.2%
COc1cc2ncnc(N3CCN(C(=O)Nc4ccc(Oc5ccccc5)cc4)CC3)c2cc1OC	·	11.2µM*	·	·	11.2µM*	·
Cc1ccc(Cn2c(C)c(CNC3CCCCC3)c(C(=O)O)c2C)cc1	·	-8.2%	·	·	0.4%	·
CCOC(=O)c1c(C)[nH]c(C(=O)COc2ccc3ccc(=O)oc3c2)c1C	-2.2%	-23.6%	12.1%	-1.7	?	5.9%
Cn1c(SCc2cccc([N+](=O)[O-])c2)nc2ccccc2c1=O	?	11.6µM*	?	-6.4	16.4µM*	?
O=C(CCC(=O)Nc1cc(C(F)(F)F)ccc1Cl)N/N=C\c1cc([N+](=O)[O-])ccc1O	?	8.2µM*	-13.2%	80.7	10.3µM*	?
COc1ccc(-c2cc3nc(C)c(CCC(=O)N4CCN(c5ccccn5)CC4)c(C)n3n2)c(OC)c1	?	16.4µM*	-3.8%	-28.4	?	-6.6%
Cc1ccc(N2CC(C(=O)Nc3c4c(nn3C(C)(C)C)CS(=O)(=O)C4)CC2=O)cc1 (stereo not given)	-0.8%	-3.9%	0.1%	11.7	-24.8%	-4.8%
c1ccc2c(-c3ccncc3)c[nH]c2c1	20.6µM*	-27.3%	0.5%	·	-2.6%	-4.4%
Cc1ccc(N2C(=O)c3ccccc3C2C(=O)c2ccc(C)c(C)c2O)cc1 (stereo not given)	9.5%	18.4µM*	-9.9%	-22.3	?	0.8%
Cc1ccnc(SCC(=O)Nc2sc3c(c2C#N)CCCC3)n1	-15.5%	2.91µM*	-19.4%	?	3.26µM*	-12.8%
N#CCCn1c(=O)c(-c2cc(F)cc(F)c2)nc2cnc(N3CCOCC3)nc21	·	3.6%	·	·	6.1%	·
Cc1cccc2cc(CN(CCCO)C(=O)Nc3ccccc3Cl)c(=O)[nH]c12	?	-21.2%	-7.3%	-23.2	?	-15.7%
Cc1cccc(N(C)C(CNS(=O)(=O)c2ccccc2)c2ccccc2)c1 (stereo not given)	·	?	·	·	16.4µM*	·
N=C(N)SCP(=O)(c1ccccc1)c1ccccc1	?	18.4µM*	-14.4%	-85.3*	20.6µM*	-12.6%
CCc1ccc(Sc2cc(C(=O)NC(C)CC)c3ccccc3n2)cc1 (stereo not given)	·	16.4µM*	·	·	16.4µM*	·
O=S(=O)(c1ccccc1)N1CCC2(CCCN(Cc3ccncc3)C2)CC1	·	-13.8%	·	·	-12.4%	·
CC(C)c1nc(CN(C)C(=O)N[C@H](C(=O)N[C@@H](Cc2ccccc2)C[C@H](O)[C@H](Cc2ccccc2)NC(=O)OCc2cncs2)C(C)C)cs1	·	21.1µM*!	·	·	16.8µM*!	·
CCCCn1c(=O)[nH]c(=O)c2c1nc(-c1ccc(-c3ccccc3Br)o1)n2CCOC	2.59µM*	?	6.8%	12.3	?	4.2%
CCS(=O)(=O)N1CC(=O)N(c2cccc(Cl)c2C)C(C)(C(=O)NC2CCCCC2)C1 (stereo not given)	·	-6.3%	·	·	-25.1%	·
CCCNC(=O)C1(C)CCCN(Cc2ccccc2F)C1 (stereo not given)	·	-17.0%	0.0%	23.7	-23.2%	6.7%
SMILES	ELG1 repair inh	DT40 TDP1 no CPT	HT1080 IDH1KD tx	IL1B secr inh	TDP1 cell CPT	HT1080NT lethal
O=[N+]([O-])c1ccc(/C=N/NC2=NS(=O)(=O)c3ccccc32)cc1	29.6%	3.6%	-5.2%	-17.2	-12.7%	-4.5%
CCOC(=O)C1CCCN(C(=O)c2cc(-c3ccncc3)nc3ccccc23)C1 (stereo not given)	0.5%	-18.7%	8.4%	12.4	?	3.1%
Brc1cccc(-c2nnc(CN3CCN(c4ccccn4)CC3)o2)c1	·	-18.0%	·	·	-2.7%	·
CC(CNC(=O)c1nnc(Cc2ccc(F)cc2)o1)c1ccccc1 (stereo not given)	·	-26.6%	·	·	?	·
COc1ccccc1NS(=O)(=O)c1cccc(C(=O)N(C)Cc2cccs2)c1	4.5%	23.1µM*	-6.4%	16.4	23.1µM*	-2.0%
O=Cc1ccc(C(=O)OCC(=O)Nc2ccc(F)cc2F)cc1	15.5%	22.4%	4.1%	1.9	17.0%	0.3%
O=C(Nc1cccc([N+](=O)[O-])c1)c1ccn[nH]1	?	3.0%	7.4%	-2.1	-0.9%	0.8%
CN1[C@@H]2CC[C@H]1CC(OC(c1ccccc1)c1ccccc1)C2 (stereo not given in full)	·	21.1µM*!	·	·	7.5µM*	·
C=C1CC[C@H](O)CC1=C/C=C1\CCC[C@]2(C)[C@@H]([C@H](C)CC[C@@H](O)C(C)(C)O)CC[C@@H]12	·	23.7µM*	·	·	?	·
Cc1ccc2[nH]c3c(N4CCOCC4)ncnc3c2c1	-20.3%	?	?	-19.7	?	-29.4%
CCCNC(=O)C1(C)CCCN(C(=O)/C=C/c2ccccc2)C1 (stereo not given)	·	-2.8%	4.7%	0.0	-6.3%	3.0%
COc1ccccc1-c1nc2cc(C(=O)NC[C@H]3CCc4ccccc4O3)cc(NC(C)=O)c2n1C	·	-19.1%	·	·	-5.9%	·
COc1cc(OC)c(NC(=O)c2noc3c2CSc2ccccc2-3)cc1Cl	·	-13.8%	·	·	-7.4%	·
CCc1ccc(C(=O)NNC(=O)[C@H](C)NC(=O)c2ccco2)cc1	16.4%	10.9%	8.2%	9.2	27.4%	2.4%
O=C(CSc1nnc(CNC(=O)c2ccc(F)cc2)o1)NCc1ccc2c(c1)OCO2	-2.5%	-12.9%	3.8%	i	-2.4%	-7.7%
COc1cc2ccccc2cc1C(=O)OCC(=O)Nc1ccc(Br)cc1	·	?	·	·	7.94µM*	·
